# Test results reported in the supplement of paper PMC7724964.
# T1: ESRRG 219-458 Hormone_recep (domain begin residue: 219, domain end residue: 458), P62508
# T1 chain: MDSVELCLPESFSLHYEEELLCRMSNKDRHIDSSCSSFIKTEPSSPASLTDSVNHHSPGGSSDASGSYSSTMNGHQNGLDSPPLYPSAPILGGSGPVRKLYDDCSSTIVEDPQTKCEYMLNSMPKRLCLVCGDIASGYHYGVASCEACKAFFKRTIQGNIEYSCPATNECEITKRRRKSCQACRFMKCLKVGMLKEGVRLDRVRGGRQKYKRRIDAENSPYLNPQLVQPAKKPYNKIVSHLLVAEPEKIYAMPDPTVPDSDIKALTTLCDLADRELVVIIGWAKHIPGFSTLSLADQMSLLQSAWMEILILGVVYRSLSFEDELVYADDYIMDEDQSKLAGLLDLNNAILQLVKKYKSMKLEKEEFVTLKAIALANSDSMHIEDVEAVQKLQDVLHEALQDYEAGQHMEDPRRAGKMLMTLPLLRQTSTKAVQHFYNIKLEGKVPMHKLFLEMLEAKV
# T2: FKBP3 109-224 FKBP_C (domain begin residue: 109, domain end residue: 224), Q00688
# T2 chain: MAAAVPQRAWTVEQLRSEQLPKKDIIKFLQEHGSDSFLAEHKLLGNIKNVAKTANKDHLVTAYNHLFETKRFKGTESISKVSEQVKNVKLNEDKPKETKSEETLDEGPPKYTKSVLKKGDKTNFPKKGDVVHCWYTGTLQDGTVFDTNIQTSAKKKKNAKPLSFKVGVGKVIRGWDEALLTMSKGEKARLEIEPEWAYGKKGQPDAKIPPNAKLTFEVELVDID
# T3: ESRRA 179-423 Hormone_recep (domain begin residue: 179, domain end residue: 423), P11474
# T3 chain: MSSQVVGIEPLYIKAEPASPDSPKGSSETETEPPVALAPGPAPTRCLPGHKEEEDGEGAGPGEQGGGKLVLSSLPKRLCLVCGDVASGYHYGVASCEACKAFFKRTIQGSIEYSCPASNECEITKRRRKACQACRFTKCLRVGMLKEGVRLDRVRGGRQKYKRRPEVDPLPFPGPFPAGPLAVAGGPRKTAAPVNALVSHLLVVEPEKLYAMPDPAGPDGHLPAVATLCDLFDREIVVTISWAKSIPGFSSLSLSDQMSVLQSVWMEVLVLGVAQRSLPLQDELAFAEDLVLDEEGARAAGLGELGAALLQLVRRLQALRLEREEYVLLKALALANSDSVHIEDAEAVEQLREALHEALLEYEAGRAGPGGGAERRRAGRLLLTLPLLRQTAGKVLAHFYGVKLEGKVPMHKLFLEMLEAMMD
# T4: ESR2 263-500 Hormone_recep (domain begin residue: 263, domain end residue: 500), Q92731
# T4 chain: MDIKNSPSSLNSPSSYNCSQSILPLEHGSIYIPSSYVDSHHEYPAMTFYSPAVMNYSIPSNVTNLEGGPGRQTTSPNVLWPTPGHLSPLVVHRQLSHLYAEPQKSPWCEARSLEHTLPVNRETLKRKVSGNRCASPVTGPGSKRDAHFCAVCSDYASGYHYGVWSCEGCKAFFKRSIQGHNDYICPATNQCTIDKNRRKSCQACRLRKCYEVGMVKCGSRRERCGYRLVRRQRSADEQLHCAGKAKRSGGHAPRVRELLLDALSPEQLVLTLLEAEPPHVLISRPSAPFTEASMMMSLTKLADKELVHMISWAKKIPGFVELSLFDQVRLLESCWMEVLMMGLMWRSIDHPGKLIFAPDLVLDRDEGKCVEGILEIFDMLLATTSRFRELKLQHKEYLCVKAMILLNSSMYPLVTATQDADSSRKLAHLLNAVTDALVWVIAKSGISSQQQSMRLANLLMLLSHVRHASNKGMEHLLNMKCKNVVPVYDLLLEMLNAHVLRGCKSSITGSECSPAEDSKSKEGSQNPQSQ
# T5: EVL 1-130 WH1 (domain begin residue: 1, domain end residue: 130), Q9UI08
# T5 chain: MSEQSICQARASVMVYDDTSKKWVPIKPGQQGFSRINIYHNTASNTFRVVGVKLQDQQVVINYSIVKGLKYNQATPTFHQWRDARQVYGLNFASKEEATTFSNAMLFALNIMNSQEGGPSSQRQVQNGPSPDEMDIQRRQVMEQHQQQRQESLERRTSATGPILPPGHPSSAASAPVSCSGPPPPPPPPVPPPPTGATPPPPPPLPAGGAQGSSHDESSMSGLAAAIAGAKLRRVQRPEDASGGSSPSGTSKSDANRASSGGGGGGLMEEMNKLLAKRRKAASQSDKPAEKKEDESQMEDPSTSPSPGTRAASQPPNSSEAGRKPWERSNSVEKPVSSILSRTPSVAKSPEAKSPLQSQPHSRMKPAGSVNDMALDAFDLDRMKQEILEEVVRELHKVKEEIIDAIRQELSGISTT
# T6: ENAH 9-116 WH1 (domain begin residue: 9, domain end residue: 116), Q8N8S7
# T6 chain: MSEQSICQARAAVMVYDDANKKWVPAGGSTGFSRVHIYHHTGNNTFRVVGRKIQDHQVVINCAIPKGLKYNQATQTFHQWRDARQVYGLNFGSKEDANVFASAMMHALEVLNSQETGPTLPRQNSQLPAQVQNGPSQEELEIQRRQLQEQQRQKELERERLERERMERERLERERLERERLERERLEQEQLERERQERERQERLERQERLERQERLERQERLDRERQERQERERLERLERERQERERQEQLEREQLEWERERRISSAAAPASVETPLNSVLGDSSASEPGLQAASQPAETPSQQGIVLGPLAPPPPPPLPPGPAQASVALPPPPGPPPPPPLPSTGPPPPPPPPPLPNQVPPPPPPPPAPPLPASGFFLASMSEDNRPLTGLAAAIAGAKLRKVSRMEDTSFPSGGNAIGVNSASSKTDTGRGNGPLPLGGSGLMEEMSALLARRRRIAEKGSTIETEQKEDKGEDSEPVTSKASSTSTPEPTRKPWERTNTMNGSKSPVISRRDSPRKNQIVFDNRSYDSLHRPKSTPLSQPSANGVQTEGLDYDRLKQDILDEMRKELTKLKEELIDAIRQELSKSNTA
# T7: SPRED1 13-131 WH1 (domain begin residue: 13, domain end residue: 131), Q7Z699
# T7 chain: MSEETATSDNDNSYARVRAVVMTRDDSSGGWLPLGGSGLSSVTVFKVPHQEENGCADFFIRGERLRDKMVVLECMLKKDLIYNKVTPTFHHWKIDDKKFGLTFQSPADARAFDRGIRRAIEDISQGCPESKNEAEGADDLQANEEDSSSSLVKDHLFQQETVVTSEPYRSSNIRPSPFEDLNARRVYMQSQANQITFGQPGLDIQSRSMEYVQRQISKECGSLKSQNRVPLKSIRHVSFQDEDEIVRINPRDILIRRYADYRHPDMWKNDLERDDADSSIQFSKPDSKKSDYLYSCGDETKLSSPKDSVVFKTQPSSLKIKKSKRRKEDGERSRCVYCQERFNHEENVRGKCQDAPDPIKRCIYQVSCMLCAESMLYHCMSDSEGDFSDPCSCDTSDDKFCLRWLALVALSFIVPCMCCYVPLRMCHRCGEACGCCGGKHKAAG
# B1: unnamed (peptide)
# chain: SFPFLKMYLDPEPDDV
# B2: unnamed (peptide)
# chain: EHIQGHAPLLWEVLHS
# B3: unnamed (peptide)
# chain: EMPQYMMTWYYEPDST
# B4: unnamed (peptide)
# chain: WGAGVFLVADPQMEVV
# B5: unnamed (peptide)
# chain: SQQWSTHYPTFFELML
# B6: unnamed (peptide)
# chain: VGVYSLQDEPQKRVVV
# B7: unnamed (peptide)
# chain: TNPPAEHMSRLHWELT
# B8: unnamed (peptide)
# chain: GVDVWLWDKQWNMWMP
# B9: unnamed (peptide)
# chain: VHRDYQLGHEWLVFIN
# B10: unnamed (peptide)
# chain: SSGSSTRPMRVTRAPT
# B11: unnamed (peptide)
# chain: EEWKPHPEEGMGVFLV
# B12: unnamed (peptide)
# chain: GIGFEWVHDGWWPMWT
# B13: unnamed (peptide)
# chain: EYTNWYWLGYLPETVM
# B14: unnamed (peptide)
# chain: QQGIGVFQDWFNHGLI
# B15: unnamed (peptide)
# chain: QYVEEGSWYMLHMYLT
# B16: unnamed (peptide)
# chain: SVWWFGQTPYVLWEAS
# B17: unnamed (peptide)
# chain: VQWQDQYPTFYAEMSK
# B18: unnamed (peptide)
# chain: WEGNQWEWPPAYMELM
# B19: unnamed (peptide)
# chain: KGVFLPEIEWKQGYDQ
# B20: unnamed (peptide)
# chain: WTWDSEMGIWTLANDI
# B21: unnamed (peptide)
# chain: VTDNAWPYPPVAVSQH
# B22: unnamed (peptide)
# chain: FLYYYGLSHNWFGDQT
# B23: unnamed (peptide)
# chain: EFNQWFADHWQQWHYE
# B24: unnamed (peptide)
# chain: PWSWFTYREQLETENV
# B25: unnamed (peptide)
# chain: EERTWSFEEWLWMPAM
# B26: unnamed (peptide)
# chain: HADLQGLGVFEWQEPV
# B27: unnamed (peptide)
# chain: VWVAWSWMHSVQMEAD
# Experiments:
# Experiment in all cases: phage ELISA signal ratio (GST-PRM binding over GST background); higher = stronger binding of peptide-phage to the PRM
# [1] = target: T1, ESRRG 219-458 Hormone_recep (domain …
# Procedure, shortened: (§1)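 Five rounds of selection were carried out against human peptide recognition domains fused to the C-terminus of glutathione S-transferase (GST) and expressed in 96-well plates. The M13 phage library presented randomized hexadecapeptides, cysteine-free and glycine-flanked, on the gene-8 major coat protein. For each value, the phage ELISA signal on the GST-domain fusion was divided by the signal on GST alone.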
# [2] = target: PCMT1 1-227 PCMT (domain begin residue: 1, domain end residue: 227), P22061
# Sequence of PCMT1 1-227 PCMT (domain begin residue: 1, domain end residue: 227), P22061 (P22061 whole entry): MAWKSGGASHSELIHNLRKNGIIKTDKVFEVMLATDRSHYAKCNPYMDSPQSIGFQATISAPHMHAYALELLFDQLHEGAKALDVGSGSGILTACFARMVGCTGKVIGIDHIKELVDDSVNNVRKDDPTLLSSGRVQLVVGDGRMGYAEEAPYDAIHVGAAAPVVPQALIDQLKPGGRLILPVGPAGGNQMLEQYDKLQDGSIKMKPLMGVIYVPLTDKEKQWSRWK
# Procedure, shortened: as §1
# [3] = target: EIF4A1 29-237 DEAD (domain begin residue: 29, domain end residue: 237), P60842
# Sequence of EIF4A1 29-237 DEAD (domain begin residue: 29, domain end residue: 237), P60842 (P60842 whole entry): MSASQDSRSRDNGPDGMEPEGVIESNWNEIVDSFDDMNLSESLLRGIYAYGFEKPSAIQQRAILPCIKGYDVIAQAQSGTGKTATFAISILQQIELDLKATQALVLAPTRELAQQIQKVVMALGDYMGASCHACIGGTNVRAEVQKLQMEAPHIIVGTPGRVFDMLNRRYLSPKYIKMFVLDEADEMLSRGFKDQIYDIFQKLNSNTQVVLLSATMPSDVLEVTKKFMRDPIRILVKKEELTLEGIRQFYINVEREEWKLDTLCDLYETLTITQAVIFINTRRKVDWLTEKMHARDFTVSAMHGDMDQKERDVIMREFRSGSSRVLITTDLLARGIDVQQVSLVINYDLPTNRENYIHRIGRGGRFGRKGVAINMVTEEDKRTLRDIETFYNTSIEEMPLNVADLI
# Procedure, shortened: as §1
# [4] = target: T2, FKBP3 109-224 FKBP_C (domain begin …
# Procedure, shortened: as §1
# [5] = target: T3, ESRRA 179-423 Hormone_recep (domain …
# Procedure, shortened: as §1
# [6] = target: T4, ESR2 263-500 Hormone_recep (domain …
# Procedure, shortened: as §1
# [7] = target: EIF2S1 9-93 S1 (domain begin residue: 9, domain end residue: 93), P05198
# Sequence of EIF2S1 9-93 S1 (domain begin residue: 9, domain end residue: 93), P05198 (P05198 whole entry): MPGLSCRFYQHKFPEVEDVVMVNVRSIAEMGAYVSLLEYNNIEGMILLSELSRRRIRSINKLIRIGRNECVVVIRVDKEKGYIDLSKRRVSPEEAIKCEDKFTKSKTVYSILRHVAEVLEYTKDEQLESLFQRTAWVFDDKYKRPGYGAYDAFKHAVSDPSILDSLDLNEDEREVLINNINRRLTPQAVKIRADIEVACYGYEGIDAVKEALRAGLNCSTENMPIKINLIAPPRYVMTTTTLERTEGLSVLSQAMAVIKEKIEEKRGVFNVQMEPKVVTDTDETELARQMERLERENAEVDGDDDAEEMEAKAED
# Procedure, shortened: as §1
# [8] = target: T5, EVL 1-130 WH1 (domain begin residue: 1, …
# Procedure, shortened: as §1
# [9] = target: EIF4E 2-217 IF4E (domain begin residue: 2, domain end residue: 217), P06730
# Sequence of EIF4E 2-217 IF4E (domain begin residue: 2, domain end residue: 217), P06730 (P06730 whole entry): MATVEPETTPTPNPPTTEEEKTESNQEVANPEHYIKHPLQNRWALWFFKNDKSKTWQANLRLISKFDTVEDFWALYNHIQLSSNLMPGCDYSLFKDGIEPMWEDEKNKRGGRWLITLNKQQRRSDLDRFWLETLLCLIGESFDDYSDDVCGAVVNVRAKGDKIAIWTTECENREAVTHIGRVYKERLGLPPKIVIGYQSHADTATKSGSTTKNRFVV
# Procedure, shortened: as §1
# [10] = target: T6, ENAH 9-116 WH1 (domain begin residue: …
# Procedure, shortened: as §1
# [11] = target: PABPC1 96-174 RRM_1 (domain begin residue: 96, domain end residue: 174)
# Procedure, shortened: as §1
# [12] = target: T7, SPRED1 13-131 WH1 (domain begin …
# Procedure, shortened: as §1
binder,measurement,setting,value
B1,phage ELISA signal ratio,[1],11.2
same,phage ELISA signal ratio,[2],11.2
B2,phage ELISA signal ratio,[1],10.8
same,phage ELISA signal ratio,[2],10.8
B3,phage ELISA signal ratio,[3],5.95
B4,phage ELISA signal ratio,[4],5
B5,phage ELISA signal ratio,[5],3.25
B6,phage ELISA signal ratio,[4],6.15
B7,phage ELISA signal ratio,[1],18.2
same,phage ELISA signal ratio,[2],18.2
B8,phage ELISA signal ratio,[6],25.9
B9,phage ELISA signal ratio,[1],13.1
same,phage ELISA signal ratio,[2],13.1
B10,phage ELISA signal ratio,[7],4.01
B11,phage ELISA signal ratio,[4],13
B12,phage ELISA signal ratio,[8],13.8
B13,phage ELISA signal ratio,[7],14.6
B14,phage ELISA signal ratio,[4],9.64
B15,phage ELISA signal ratio,[1],17.4
B16,phage ELISA signal ratio,[9],7.15
B17,phage ELISA signal ratio,[5],8.22
B18,phage ELISA signal ratio,[10],7.2
B19,phage ELISA signal ratio,[4],11.9
B20,phage ELISA signal ratio,[7],20.4
same,phage ELISA signal ratio,[11],20.4
B21,phage ELISA signal ratio,[10],7.69
B22,phage ELISA signal ratio,[9],7.6
B23,phage ELISA signal ratio,[5],3.76
same,phage ELISA signal ratio,[12],5.28
B24,phage ELISA signal ratio,[9],20.1
B25,phage ELISA signal ratio,[6],26.6
B26,phage ELISA signal ratio,[4],12.6
B27,phage ELISA signal ratio,[7],12.3
same,phage ELISA signal ratio,[11],12.3
